About 2,100 (0.62%) of roughly 340,000 compounds were called active.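 Rule for the calls: active = first-screen hits whose inhibition reached a set limit at any dose in the follow-up dose series; inconclusive = inhibition above the set first-screen limit but never retested; inactive = the rest.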 These entries were drawn from the full list. Measured potencies and affinities stand elsewhere.
The compounds below were run against Rac GTPase-activating protein 1 (Homo sapiens) (UniProt Q9H0H5) (assay: blockers of MgcRacGAP-driven Rac1 GTP hydrolysis – biochemical, ADP Hunter fluorescence, primary and confirmatory, confirmation (AID 624330;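 note: fluorescence reports GDP produced by GAP-driven GTP hydrolysis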)). Conditions: MgcRacGAP-stimulated Rac1 GTP hydrolysis, at 30 µM, hits give high values, GST-tagged Rac1 F28L mutant substrate.
Rac GTPase-activating protein 1 (Homo sapiens), sequence (Q9H0H5 whole entry, looked up): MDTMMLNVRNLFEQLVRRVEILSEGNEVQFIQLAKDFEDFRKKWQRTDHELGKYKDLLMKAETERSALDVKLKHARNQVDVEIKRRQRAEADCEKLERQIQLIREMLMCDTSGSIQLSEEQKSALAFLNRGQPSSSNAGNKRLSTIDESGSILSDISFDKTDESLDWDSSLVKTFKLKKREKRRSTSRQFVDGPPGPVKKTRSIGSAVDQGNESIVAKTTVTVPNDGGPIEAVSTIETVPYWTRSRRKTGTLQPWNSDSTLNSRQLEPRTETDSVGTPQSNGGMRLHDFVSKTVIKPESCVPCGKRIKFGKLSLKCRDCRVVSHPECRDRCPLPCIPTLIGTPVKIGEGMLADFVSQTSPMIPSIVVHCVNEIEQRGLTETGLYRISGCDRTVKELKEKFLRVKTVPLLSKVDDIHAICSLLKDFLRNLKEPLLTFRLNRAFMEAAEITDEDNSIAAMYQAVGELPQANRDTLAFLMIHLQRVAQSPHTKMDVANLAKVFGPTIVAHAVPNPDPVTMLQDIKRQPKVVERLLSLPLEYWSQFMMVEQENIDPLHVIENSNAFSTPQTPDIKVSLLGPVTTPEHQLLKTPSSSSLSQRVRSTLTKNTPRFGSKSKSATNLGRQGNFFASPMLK

inhibition, inactive:
COc1ccc(NC(=O)CCCC(=O)O)cc1Cl 4.87%
CC(=O)c1ccc(S(=O)(=O)NCCC(=O)OC(C)C(=O)Nc2ccc(F)cc2)cc1 (configuration not stated) 5.33%
N#C/C(=C\c1cn(CC(=O)N2CCCCC2)c2ccccc12)C(=O)NCc1ccc2c(c1)OCO2 8.24%
Cc1cc(NC(=O)c2ccc(C#N)cc2)n(-c2ccccn2)n1 4.99%
N#Cc1ccc(OCc2nnc(SCC(=O)N3CCCc4ccccc43)n2-c2ccccc2)cc1 3.45%
CCCCN(C)CCNC(=O)Cn1c(=O)sc2ccccc21 5.94%
NC(N)=Nc1ccc(C=C2C=Cc3ccccc32)cc1 1.28%
C=CCN(CC=C)Cc1nc(N)nc(Nc2ccccc2C)n1 6.1%
CC1(C)CC(=O)C([N+](=O)[O-])=C(NCCCC(=O)O)C1 6.3%
CCOC(=O)CN=C1CC(C)(C)CC2=C1Sc1ncnc(N(C)C)c1N2 6.53%
Cc1ccc(S(=O)(=O)/N=C/N(C)C)cc1 4.85%
O=C(NCc1ccco1)c1ccc(S(=O)(=O)N2CCOCC2)cc1 12.1%
CCOC(=O)c1ccc(NC(=O)Nc2c(C)nn(C)c2C)cc1 6.05%
CC1CC(=O)N(c2ccc(NCCc3ccccc3)c([N+](=O)[O-])c2)C1=O (configuration not stated) 12.4%
COc1ccc(CCNc2ccc(N3C(=O)CC(C)C3=O)cc2[N+](=O)[O-])cc1 (configuration not stated) 3.45%
COCCNC(=O)C1CCCN(S(=O)(=O)c2c(C)noc2/C=C/c2cccs2)C1 (configuration not stated) 5.26%
Cc1cc(C)c(N)cc1C 5.41%
Cc1cc(Cc2cc(C)c(N)cc2C)c(C)cc1N 11.3%
COc1ccc(S(=O)(=O)N(C)C[C@H]2Oc3c(NC(=O)C4CC4)cccc3C(=O)N([C@H](C)CO)C[C@@H]2C)cc1 13.9%
CCc1ccc(Nc2oc(C)cc(=O)c2C(C)=O)cc1 2.6%
CC(=O)c1c(Nc2cccc(F)c2)oc(C)cc1=O 8.68%
O=C(c1cccc(NS(=O)(=O)c2ccc(Br)cc2)c1)N1CCN(c2ccccc2O)CC1 -1.11%
CC(O)CNc1nc2ccccc2n1CC(=O)NC12CC3CC(CC(C3)C1)C2 (configuration not stated) -6.35%
O=C(Nc1ccccc1)c1cccc(NC(=O)c2ccco2)c1 11.5%
O=[N+]([O-])c1ccccc1OCCCNCc1ccccc1 21.2%
Clc1cccc(Cl)c1OCCOCCNCc1ccccc1 22.1%
Cc1cc(Cl)cc(C)c1OCCNCc1ccccc1 26.3%
CCCOc1ccc(OCCOCCNCc2ccccc2)cc1 19.2%
CCc1cc(OCCCCNCc2ccccc2)ccc1Cl 28.9%
CCOc1ccc(OCCOCCNCCOC)cc1 12.8%
Cc1cc(OCCOCCN(C)C)ccc1Cl 9.69%
O=[N+]([O-])c1ccccc1OCCOc1ccccc1[N+](=O)[O-] 7.67%
CC1(c2nnc(-c3cccc(Cl)c3)o2)CC(c2ccccc2)=NO1 (configuration not stated) 6.54%
CCN(CC)CCCNC(=O)C1CCCN(c2nnc(N3CCCC3=O)s2)C1 (configuration not stated) 8.15%
Cc1ccccc1C(=O)N1CCC(C(=O)Nc2ccccn2)CC1 3.54%
CC1CCCC(C)N1CC(O)COC1CCC(C(C)(C)C)CC1 (configuration not stated) 8.37%
CC(C)(C)c1cccc(OCCCSc2ncccn2)c1 4.61%
O=C(N/C(=C/c1ccc(Br)cc1)C(=O)N1CCCCC1)c1ccccc1F 8.71%
Cc1cc(Cl)c(OCCCNCc2ccccc2)c(Br)c1 30.3%
Cc1cc(C)c(C)c(OCCOCCNCc2ccccc2)c1 17.1%
COCCNCCCCOc1c(Cl)cc(C)cc1Br 27.8%
Cc1cc(C)c(OCCCNCc2ccccc2)c(Br)c1 26.8%
Cc1ccc(OCCNCc2ccccc2)c(C)c1 20.6%
C=CCNCCCCOc1c(Cl)cc(C)cc1Br 29.7%
Cc1cc(C(=O)CSc2ccc3c(c2)OCCO3)c(C)n1C1CC1 6.62%
COc1ccc(C(=O)/C=C/c2ccccc2OC)c(OC(=O)c2ccc([N+](=O)[O-])cc2)c1 8.99%
COc1cccc(C2C(C(=O)c3cccs3)=C(O)C(=O)N2CCN2CCOCC2)c1 (configuration not stated) -8.26%
O=C(NCc1ccccc1Cl)C1CCC(=O)N1Cc1ccc(F)cc1 (configuration not stated) 11.4%
CN(CCOc1ccccc1)C(=S)Nc1ccc(OC(F)F)cc1 5.1%
O=C(c1ccc(Cl)cc1)N1CCN(C(=O)C2CCCCC2)CC1 7.43%
O=C1N/C(=C\c2ccccc2)C(O)=C1C=NCc1ccccc1 3.17%
O=C1N/C(=C/c2ccc(Br)cc2)C(O)=C1C=NCc1ccccc1 3.27%
COc1cc(NC(=O)CN2CCC(C(N)=O)(N3CCCCC3)CC2)c(OC)cc1Cl 0.16%
Cc1onc(-c2ccccc2)c1C(=O)N/N=C/c1cccc(O)c1 8.34%
CCOc1ccc(/C=N/NC(=O)c2c(-c3ccccc3)noc2C)cc1 10.9%
COc1cc(/C=N/NC(=O)c2c(-c3ccccc3)noc2C)cc(OC)c1OC 7.95%
CCCOc1ccc(/C=N/NC(=O)c2c(-c3ccccc3)noc2C)cc1OC 7.42%
CCOC(=O)c1c(C)n(C)c2cc(Br)c(C)cc12 -1.61%
CCc1nnc(NS(=O)(=O)c2ccc(N=Cc3c(C)[nH]n(-c4cccc(Cl)c4)c3=O)cc2)s1 9.47%
Cc1nn(C)cc1CNC(=O)c1ccccc1Br -6.9%
CC(Oc1ccc2ccc(=O)oc2c1)C(=O)c1ccccc1 (configuration not stated) 8.03%
CN(C)CCNC(=O)c1c(NC(=O)c2ccccc2)sc2c1CCCC2 11.8%
NCCNC(=O)c1c(NC(=O)c2ccccc2)sc2c1CCCC2 10.3%
CCCC(=O)Nc1cc(C)c(NC(=O)c2ccncc2)cn1 1.4%
CCOc1ccccc1NC(=O)COC(=O)C1CCC1 6.3%
O=C1CCCC(=O)C1=Cc1c[nH]c2ccccc12 8.99%
O=C1OC2(CCCC2)OC(=O)C1=Cc1c[nH]c2ccccc12 10.5%
O=C(O)Cn1cc(/C=C2\SC(=O)N(c3ccccc3)C2=O)c2ccccc21 0.86%
O=C(O)Cn1cc(/C=C2/NC(=O)N(c3ccc(Cl)cc3)C2=O)c2ccccc21 8.99%
Clc1ccc(-c2csc(Nc3ccccc3)[n+]2Cc2ccco2)c(Cl)c1 4.62%
COC(=O)c1c(C(=O)OC)c2ccccn2c1C(=O)c1ccc([N+](=O)[O-])cc1 -6.01%
Nc1cccc(-c2nc3ccc(N)cc3s2)c1 10.5%
Cc1nc2ccc(N)cc2s1 5.78%
Nc1ccc2sc(N)nc2c1 19.6%
Nc1ccc(-c2nc3cc(N)ccc3s2)cc1 7.4%
Nc1nc2ccc(Br)cc2s1 1.67%
Nc1ccc2nc(-c3ccccc3)sc2c1 4.03%
COc1cccc(NC(=O)CN(C)C(=O)/C=C/c2ccc3ccccc3n2)c1 0.53%
COc1ccc(-c2nc(N3CCOCC3)nc3n[nH]c(N)c23)cc1 -3.94%
COc1ccc(CCN(C)C2CCCN(S(=O)(=O)c3ccccc3)C2)cc1OC (configuration not stated) 10.3%
O=C(CSc1ncn[nH]1)Nc1ccc(Cl)c(Cl)c1 12.3%
O=C(O)/C=C/C(=O)Nc1ccc(OCc2ccccc2)cc1 11.5%
CCOc1[nH]n(-c2ccc(Cl)cc2)c(=O)c1C=NCc1cccnc1 7.22%
O=C1OCCC1=Cc1ccccc1 -4.26%
CC1CCCC(=C\c2ccccc2)/C1=N/O (configuration not stated) 9.75%
O=C1OCC/C1=C\c1ccccc1 5.73%
CC1CCC/C(=C\Nc2ccc(C(=O)O)cc2)C1=O (configuration not stated) -1.76%
O=C(NC1CCS(=O)(=O)C1)c1cnccn1 (configuration not stated) 6.19%
O=C(c1scc2c1CCCC2)N1CCOCC1 5.17%
O=C(Nn1c(-c2ccc(Br)cc2)nc2ccccc2c1=O)c1cccnc1 2.47%
CCCN(CCC)CC(O)CN1C(=O)NC(C)(C)C1=O (configuration not stated) -0.64%
COc1ccc(C(=O)CSc2nnc(-c3cccnc3)n2Cc2ccco2)cc1 9.77%
CCCCn1c(N)nc2ccccc21 1.51%
CCCCC(=O)NCc1ccc2c(c1)cc(C)n2C 7.65%
Cc1ccc(N2CC(C(=O)NC(C)CCc3ccccc3)CC2=O)cc1 (configuration not stated) 1.14%
Cc1cc(OCn2ccc(C(=O)O)n2)ccc1Cl 15.5%
O=C(c1cccc2ccccc12)N1CCN(Cc2ccccc2F)CC1 30.9%
O=C(c1ccccc1Cl)N1CCN(Cc2ccc3c(c2)OCO3)CC1 1.05%
CCNC(=S)N1CCN(Cc2ccc3c(c2)OCO3)CC1 3.54%
CCCNC(=S)N1CCN(Cc2ccc3c(c2)OCO3)CC1 23.5%
O=C(O)c1ccccc1C(=O)N1CCN(Cc2ccc3c(c2)OCO3)CC1 6.42%
O=C(c1ccccc1)c1ccccc1C(=O)N1CCN(Cc2ccccc2F)CC1 15.4%

From PubChem BioAssay AID624330 (Southern Research Specialized Biocontainment Screening …, 2012)
